PubChem BioAssay (NCI)
About 83,000 compounds went through this panel and 20% of them were active in at least one assay; those are over-represented in the sample as a whole.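 Values shown are percent growth following 48 h exposure of cells in 96-well plates to a single concentration of compound; below 10 was considered active.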 Values without a mark were called inactive. Activity calls are given as the source filed them.

system: MDA-MB-468 breast; experiment: NCI-60 one-dose screen, 48 h (100 = growth as untreated, 0 = no growth, -100 = all killed); details: 10 µM unless noted

| Structure (SMILES) | growth |
| --- | --- |
| COc1ccc(-c2nn(-c3ccccc3)cc2/C=C/C(=O)NNC(=O)Nc2ccc(C)cc2)cc1 | 102% |
| CCOC(=O)c1nnn(-c2no[n+]([O-])c2-c2ccc(OC)cc2)c1COc1cccc2cccnc12 | 33.6% |
| O=C(/C=C/c1ccc2c(c1)OCO2)c1c(O)c2ccccc2oc1=O | 133% |
| Fc1ccc2[nH]cc(-c3nc(-c4c[nH]c5ncccc45)cs3)c2c1 | 34.9% |
| COc1c(N2CC3CCCNC3C2)c(F)cc2c(=O)c(C(=O)N/N=C/c3c[nH]c4ccccc34)cn(C3CC3)c12 (stereo not given) | 100% |
| CCN(CC)c1nc(SCC(=O)Nc2nc3ccc(C)cc3s2)nc(-c2ccccc2)c1C#N | 86.7% |
| COC(=O)C1=C(C(=O)OC)C23C=C(C)C1C2=C(C)C1(CC1)[C@@](C)(O)C3=O (stereo not given in full) | -54.2% (active) |
| COc1ccc(NC(=O)CSc2nnc(-c3cc(-c4ccc(S(N)(=O)=O)cc4)nc4ccccc34)n2-c2ccccc2)cc1 | 86.4% |
| COC(=O)C1OC1c1cc([N+](=O)[O-])ccc1OC (stereo not given) | 76.2% |
| Cc1ccc(OCCOCCOCCOCCOCCOc2ccc(C)n(O)c2=S)c(=S)n1O | -22.8% (active) |
| Oc1c(CN2CCN(c3ccccc3F)CC2)cc(Br)c2cccnc12 | -43% (active) |
| CCOC(=O)c1c(C=O)nc2ccccc2c1/C=C/c1ccc(Cl)cc1 | 102% |
| CCOC(=O)C(=O)Nc1ccc2c(ccn2C(=O)c2cccc(F)c2)c1 | 89.5% |
| C#Cc1cccc(NC(=O)Nc2ccc(NC(=O)CCl)cc2)c1 | -53.7% [8.25 µM] (active) |
| Cc1ccc2c(-c3nnc(N)s3)cc(=O)oc2c1C | 95.6% |
| CN(C)CCNC(=O)c1cccn2c(=O)c3cc4ccccc4cc3nc12 | -43.6% (active) |
| N#Cc1ccc(NC(=O)Nc2ccc(Oc3ccc(NC(=O)Nc4ccc(C#N)cc4)cc3)cc2)cc1 | 26% |
| CN1CCN(c2nc(NCCCCNc3ccnc4cc(Cl)ccc34)c3ccccc3n2)CC1 | 62.4% |
| COc1c2occc2c(OC)c2c(=O)c(-c3cc(-c4ccc(F)cc4)c(C#N)c(N)n3)c(C)oc12 | 26.4% |
| COc1cc(-c2ccc3cc(OC)c(OC)c(OC)c3c2)cc(OC)c1OC | 31.6% |

| Structure (SMILES) | growth |
| --- | --- |
| O=[N+]([O-])c1ccc(NC(=S)N/N=C/c2cc3ccccc3n3nnnc23)cc1 | 61.7% |
| Cc1cc(C)cc(S(=O)(=O)n2ccc(-c3ccc4c(c3)CCC(C)(C)O4)n2)c1 | 54.6% |
| COC(CC(F)F)c1cn(S(=O)(=O)c2ccc(C)cc2)c2ccccc12 (stereo not given) | 8.95% (active) |
| O=C1/C(=C\c2cccn2Cc2ccc(Cl)cc2)c2ccccc2N1c1c(Cl)cccc1Cl | -27.9% (active) |
| N/C(=C\C(=O)n1nc(-c2ccccc2)cc1N)c1ccccc1 | 19.2% |
| COc1ccc([N+](=O)[O-])c(C(=O)O)c1 | 96.4% |
| OC(c1cccc(OCc2ccccc2)c1)c1nnc(-c2ccccc2)o1 (stereo not given) | 64.8% |
| COc1ccc2c(c1)c(-c1nc(N)nnc1-c1c[nH]c3ccccc13)cn2C | -9.57% (active) |
| Cc1cc2nc(C(Cl)Cl)nc(-c3ccccc3)n2n1 | -20.7% (active) |
| O=C(Nc1cccc(-n2cc(-c3ccncc3)c(-c3cc(O)cc(Cl)c3)n2)c1)Nc1ccc(Cl)c(Cl)c1 | -1.88% (active) |
| O=c1c2cc(F)ccc2sc2c(NCCCN3CCCC3)nc3ccccc3c12 | -13.7% (active) |
| O=C(O)c1cc2ccccc2cc1Nc1ccccc1 | 102% |
| CNC(=O)c1cc(Oc2ccc(NC(=O)c3nc(S(C)(=O)=O)sc3-c3ccc(F)cc3)cc2)ccn1 | -4.37% (active) |
| CCn1c(-c2nonc2N)nc2c(C#CC(C)(C)O)ncc(OC[C@H]3CCCNC3)c21 | 31.5% |
| CCCNCC(=O)Nc1ccc(C(=O)OC(C)(C)CC)cc1 | 102% |
| c1ccc(Cn2cnc3ccc(-c4nc(-c5ccc6c(c5)ncn6C5CCCCC5)cn5ccnc45)cc32)cc1 | -35.7% (active) |
| COc1ccc(NC(=O)c2ccc(NC3=C(c4ccc(Cl)cc4)C(=O)NC3=O)cc2)cc1 | 88.1% |
| CC1=C(C)C(=O)C(Nc2ccc3c(c2)OCO3)=C(Br)C1=O | 36.3% |
| CC(=O)[C@H]1CC[C@]2(C)[C@@H]1CC[C@@H]1[C@@]3(C)C/C(=C/c4cccnc4)C(=O)C(C)(C)[C@@H]3CC[C@]12C | 60.3% |
| COc1ccc(/C=C\c2cc(OC)c(OC)c(OC)c2)cc1OCC(=O)Nc1nc2ccccc2s1 | 9.63% (active) |
